Each structure is given as a SMILES string. Values joined by “and” are separate entries in the source; they are usually repeats but may differ in a detail not shown here. Equal values may be shown once. Out of some 16,000 compounds screened, about 5,800 (36%) were called active. Inconclusive results (about 23%) are left out. Some of the results follow. A number with no mark means an inactive call. Calls come from the whole dose curve; as a rule, active = well fitted curve in the direction sought with a large enough effect; inconclusive = small, poorly fitted or top-dose-only effect, or effect the other way; inactive = no such curve, though single readings can be large or run the other way.
% is set by controls: 0 for no effect and ±100 for the full control effect.

Cytochrome P450 2C19 (Homo sapiens), sequence (P33261 whole entry, looked up): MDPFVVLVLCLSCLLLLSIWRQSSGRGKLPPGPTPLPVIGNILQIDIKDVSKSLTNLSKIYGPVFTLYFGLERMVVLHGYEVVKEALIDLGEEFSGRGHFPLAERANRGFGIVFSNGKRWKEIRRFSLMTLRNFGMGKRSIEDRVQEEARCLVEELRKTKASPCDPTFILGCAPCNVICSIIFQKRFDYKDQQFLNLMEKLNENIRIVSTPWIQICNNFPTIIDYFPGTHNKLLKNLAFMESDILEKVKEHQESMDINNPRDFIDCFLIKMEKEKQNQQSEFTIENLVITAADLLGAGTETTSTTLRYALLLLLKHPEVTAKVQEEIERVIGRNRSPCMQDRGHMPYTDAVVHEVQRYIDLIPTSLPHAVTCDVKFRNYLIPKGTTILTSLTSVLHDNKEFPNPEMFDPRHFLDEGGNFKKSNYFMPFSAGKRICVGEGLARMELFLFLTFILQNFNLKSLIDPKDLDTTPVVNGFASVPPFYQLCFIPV

This assay addresses Cytochrome P450 2C19 (Homo sapiens) (UniProt P33261). The experiment in a line: Cytochrome panel assay with activity outcomes. The settings on record: recombinant CYP, pro-luciferin dealkylation, luminescence, p450-cyp2c19; series mostly up to 57.1 µM.
With `CCc1cc2c(nc1CC)CCN(CC/C(C)=N/O[C@@H](C)c1cn([C@H](CO)Cc3ccccc3)nn1)C2`, the activity, negative = inhibition was -17.2% [at 11.4 µM] and -16.8% [at 11.4 µM].

In general, AC50 refers to the midpoint of the concentration-response curve, whichever way the signal moves. For `Cc1cc(-c2cc(-c3ccc(Cl)cc3)nc(N)c2C#N)co1`, the AC50 is 0.282 µM (active).

As for `O=C(NCCNC[C@@H](O)COc1ccc(O)cc1)N1CCOCC1`, the AC50 result is “inactive”. As to `COc1cc(/C=C(\C#N)C(=O)c2ccc(O)c(O)c2)cc(I)c1O`, the AC50 result was “inactive”. Regarding `CCCc1c(OCCCOc2ccc(OCC(=O)O)cc2)ccc(CC=O)c1O`, the AC50 result is “inactive”. Consider `COc1ccc(F)cc1S(=O)(=O)NC(Cc1ccccc1)C(N)=O` (stereo not given), for which the half-maximal activity concentration (AC50) is 7.08 µM (active). In the case of `COc1ccc2nc(C)cc(SCC(=O)Nc3c(C)cc(C)cc3C)c2c1`, the AC50 was 2.51 µM (active). `Cc1ccnc(NS(=O)(=O)c2ccc(N=[N+]=[N-])cc2)n1`: the activity, negative = inhibition is 39.6% [at 11.4 µM]. On to `CCCN(C(=S)Nc1ccccc1)C1CCS(=O)(=O)C1` (stereo not given), for which the AC50 entry was “inactive”. Take `O=C1C=C(c2cccs2)CC(c2cccs2)C1n1cnc([N+](=O)[O-])c1` (stereo not given): the AC50 was 10 µM (active). `CN(C)S(=O)(=O)c1ccc(Nc2ccc(O)c3c2C(=O)c2c([N+](=O)[O-])ccc(O)c2C3=O)cc1`: the activity, negative = inhibition is -34.2% [at 11.4 µM].

On to `CS(=O)(=O)N1N=C(c2ccc(Br)cc2)CC1c1ccc2c(c1)OCO2` (stereo not given), for which the AC50 is 0.178 µM (active). As for `Cc1ccc(-n2c(-c3cc(C)n(C)n3)n[nH]c2=S)cc1`, the AC50 result is “inactive”.

With `CSc1ncnc2c1ncn2[C@@H]1O[C@@H](CO)[C@H](O)O[C@@H]1O`, the activity, negative = inhibition is 41% [at 11.4 µM]. `C=CCN(CC=C)C(=O)C(=O)c1cc(C)n(-c2ccc([N+](=O)[O-])cc2)c1C`: the AC50 is 0.126 µM (active). For the compound `C[C@]1(OC(=O)/C=C\c2ccccc2)C[C@@H](O)[C@@]2(O)C=CO[C@@H](O[C@H]3O[C@@H](CO)[C@@H](O)[C@@H](O)[C@@H]3O)[C@H]21`, the AC50 entry is “inactive”. Regarding `COc1ccc(C(=O)N2CCC3(CCN(Cc4cc(C(F)(F)F)cc(C(F)(F)F)c4)CC3)CC2)cc1`, the AC50 entry was “inactive”. With `CN(C)c1ncc2nc(-c3ccccc3)c(=O)n(Cc3ccc(F)cc3)c2n1`, the AC50 result was “inactive”. In the case of `CCOC(=O)CC(NC(=O)c1cccs1)c1ccc(OCC)cc1` (stereo not given), the AC50 was 2.82 µM (active). With `O=C(O)C1=CCNCC1`, the AC50 result is “inactive”. Still for that read-out and setting: as for `O=c1cnc2cnc(Oc3ccccc3)nc2n1Cc1cccs1`, the figure is 1.26 µM (active); as for `O=c1c(-c2ccc(F)c(F)c2)nc2cncnc2n1Cc1ccccc1Cl`, 6.31 µM (active); as for `Oc1ccc2ccccc2c1CN(Cc1c(O)ccc2ccccc12)C1CCCCC1`, 1 µM (active). In the case of `Cc1cc(C(=O)CSC(=S)SC(C)(C)C)ccc1Cl`, the AC50 was 1 µM (active). As for `Cc1cc(Nc2ccccc2)nc(N)n1`, the AC50 entry is “inactive”. In the case of `COC(=O)N1CC(=O)N(OC)C1c1ccc(Cl)cc1Cl` (stereo not given), the concentration at half-maximal activity (AC50) was 5.62 µM (active).

Consider `Cc1c(OCC(F)(F)F)ccnc1CSc1nc2ccccc2[nH]1`, for which the AC50 was 1.58 µM (active). For the compound `COc1cccc(CNc2ccc(F)c(Cl)c2)c1O`, the AC50 is 3.16 µM (active).

For `N[C@@H](Cc1ccc(O)c(O)c1)C(=O)O`, the AC50 entry was “inactive”.

`O=C(Nc1cccc(C(=O)Nc2ccc(S(=O)(=O)O)c3cc(S(=O)(=O)O)cc(S(=O)(=O)O)c23)c1)Nc1cccc(C(=O)Nc2ccc(S(=O)(=O)O)c3cc(S(=O)(=O)O)cc(S(=O)(=O)O)c23)c1`: the AC50 result is “inactive”. With `COc1ccc(NS(=O)(=O)c2ccc(I)cc2)cc1N1CCN(C)CC1`, the AC50 entry was “inactive”. `CN(C(=O)CC(NC(=O)c1ccccc1)(c1ccccc1)c1ccccc1)c1ccccc1`: the AC50 was 11.2 µM (active). As for `Cc1ccc(-n2ncc3c(=O)n(CC(=O)NCC4CCCO4)cnc32)cc1` (stereo not given), the AC50 entry was “inactive”. Regarding `N#Cc1c(-c2cccs2)nc(SCC(=O)c2cccs2)[nH]c1=O`, the AC50 was 15.8 µM (active). For the compound `O=c1c(C=Nc2cccc(C(F)(F)F)c2)c[nH]n1-c1cccc(Cl)n1`, the AC50 result was “inactive”.

For the compound `CN(C)c1nc(-c2cccnc2)nc2ccccc12`, the AC50 entry was “inactive”. Still for that read-out and setting: as for `CN1CCCC2(CCN(S(=O)(=O)c3ccccc3)CC2)C1`, the entry is “inactive”; as for `CS(=O)(=O)Nc1cccc(-c2ccc3ncnc(NCc4cccs4)c3c2)c1`, 15.8 µM (active).

With `Cc1cc(NC(=O)C2C3C(=O)N(Cc4ccc(Cl)cc4)C(C(=O)NC(C)(C)C)C34C=CC2(C)O4)no1` (stereo not given), the AC50 result is “inactive”. `CC(C)NC(=O)N1CCC2(CC1)CCN(C(=O)c1cc(C(F)(F)F)cc(C(F)(F)F)c1)CC2`: the AC50 result is “inactive”. As to `CO/N=C\[C@@H](C)[C@H](OCc1ccccc1)C(C)C`, the activity, negative = inhibition was 2.64% [at 11.4 µM].

Consider `CCCCOC(=O)CSc1nnc(-c2cc(OC)c(OC)c(OC)c2)o1`, for which the AC50 is 15.8 µM (active).

As to `Cc1nn(C(C)C(=O)Nc2ccc(Cl)cn2)c(C)c1[N+](=O)[O-]` (stereo not given), the half-maximal activity concentration (AC50) was 3.16 µM (active). Take `O=C(c1ccco1)N1CCC2(CC1)CN(C(c1ccccc1)c1ccccc1)C2`: the AC50 result is “inactive”. Take `Cc1ccc(NC(=O)NNS(=O)(=O)c2ccc(Br)cc2)cc1`: the AC50 entry was “inactive”. Regarding `CCOc1ccccc1NC(=O)CSc1nnc(-c2cnccn2)n1C`, the concentration at half-maximal activity (AC50) was 15.8 µM (active). Turning to `CCCS(=O)(=O)N1CCCC(C(=O)NCCN(C)Cc2ccccc2)C1` (stereo not given), the AC50 result was “inactive”. In the case of `CC(C)CN1CCC2(CC1)CCN(S(=O)(=O)c1ccccc1)CC2`, the AC50 entry is “inactive”. On the same count and under the same terms, as for `O=S(=O)(O)C1CCNCC1`, the entry is “inactive”; as for `CC1(C)Cc2c(sc3c2C(=O)N(c2ccccc2)C2=NCCN23)CS1`, “inactive”; as for `Cc1cccc(NC(=S)N(CCc2nc3cc(C)c(C)cc3[nH]2)Cc2cccnc2)c1`, 3.16 µM (active). Turning to `CCN(CC)CCC[C@H](C)Nc1c2ccc(Cl)cc2nc2ccc(OC)cc12`, the AC50 result is “inactive”. In the case of `CN(C)c1ccc(-c2cncnc2NCc2cccs2)cc1`, the AC50 is 0.631 µM (active). As to `COc1ccc(N2C(N)=NC(N)=NC2(C)C)cc1`, the AC50 entry is “inactive”.

Take `O=C(N/N=C(\c1ccccc1)c1cccnc1)C(O)(c1ccccc1)c1ccccc1`: the AC50 result is “inactive”.

With `S=C(NCc1ccco1)N1CCN(Cc2ccco2)CC1`, the concentration at half-maximal activity (AC50) was 15.8 µM (active). Still for that read-out and setting: as for `COc1ccc(NC(=O)N2CC3(CCN(C(=O)c4csnn4)CC3)C2)cc1`, the entry is “inactive”. With `CCS(=O)(=O)N1CCC(C(=O)NCc2ccccc2OC)CC1`, the half-maximal activity concentration (AC50) is 39.8 µM (active). The same measure, in the same setting: as for `Brc1cc2c(cc1/C=N/Nc1nc(N3CCCC3)nc(N3CCOCC3)n1)OCO2`, the figure is 7.94 µM (active); as for `CCn1c(SCC(=O)Nc2nc3ccc(C)cc3s2)nc2c(c1=O)SC(C)C2` (stereo not given), 2.82 µM (active); as for `COc1cc2ccc(=O)oc2cc1O`, “inactive”. Turning to `C[C@@H]1O[C@@H](n2cc(F)c(=O)[nH]c2=O)[C@H](O)[C@@H]1O`, the AC50 result is “inactive”. With `Cc1ccccc1OCC(=O)Nc1sc(C(=O)Nc2cccc(C)c2C)c(C)c1C#N`, the AC50 result was “inactive”. The same measure, in the same setting: as for `Cc1ccc(NC(=S)N2CCN(C3CCCCC3)CC2)cc1`, the figure is 6.31 µM (active); as for `CCOc1c2ccc(C(=O)NCc3cc(C(F)(F)F)cc(C(F)(F)F)c3)cc2nn1C`, 28.2 µM (active); as for `COc1ccc(S(=O)(=O)N2CCCN(CCC(=O)Nc3cccc(C(F)(F)F)c3)CC2)cc1`, 2.51 µM (active).

With `Cc1ccc(-c2nnc(-c3ccc(NC(=O)c4cccs4)cc3)o2)cc1`, the AC50 was 6.31 µM (active). Consider `CCOC(=O)N/N=C1/C[C@@H](O)[C@@H](O)[C@@H]2[C@@H]3C(=O)N([C@@H](C)c4ccccc4)C(=O)[C@H]3CC[C@H]12`, for which the activity, negative = inhibition was 12.9% [at 11.4 µM]. In the case of `O=C(CCCn1c(=S)[nH]c2cc3c(cc2c1=O)OCO3)N1CCN(c2ncccn2)CC1`, the AC50 was 22.4 µM (active). Consider `Cc1nonc1NC(=O)N1CCCC1`, for which the AC50 result was “inactive”.

Consider `Cn1cccc1C(=O)N1CCC2(CCCN(Cc3ccccc3)C2)CC1`, for which the AC50 result was “inactive”. Take `O=C(N/N=C/c1ccc(OCc2ccccc2)cc1)c1cccs1`: the AC50 was 2.51 µM (active). With `Cc1cnc(C(=O)OCC(=O)NC(C)C)cn1`, the AC50 entry was “inactive”. The same measure, in the same setting: as for `COCCn1c(=O)c(-c2cccc(C#N)c2)nc2cnc(N3CCNCC3)nc21`, the entry is “inactive”; as for `CC(=O)N(CC(O)CN(C(C)=O)c1c(I)c(C(=O)NC[C@@H](O)CO)c(I)c(C(=O)NC[C@@H](O)CO)c1I)c1c(I)c(C(=O)NC[C@@H](O)CO)c(I)c(C(=O)NC[C@@H](O)CO)c1I`, “inactive”. On the same count and under the same terms, as for `Cc1ccc2c(C)nc(Nc3nc(CSc4nc5ccccc5[nH]4)cc(=O)[nH]3)nc2c1`, the figure is 7.08 µM (active). As to `C1CCc2nnnn2CC1`, the activity, negative = inhibition was 21.2% [at 25.6 µM].

`CC1=C(C(=O)OCc2ccccc2)C(c2cccnc2)c2c(n(C)c(=O)n(C)c2=O)N1` (stereo not given): the half-maximal activity concentration (AC50) was 1 µM (active). Consider `COc1cccc(/C(O)=C2/C(=O)C(=O)N(Cc3cccnc3)C2c2ccco2)c1` (stereo not given), for which the AC50 was 14.1 µM (active). In the case of `CCOC(=O)C1=C(c2ccccc2)OC(N)=C(C#N)C1c1ccc(Cl)s1` (stereo not given), the AC50 is 0.398 µM (active). Consider `S=C(NCc1ccco1)N1CCN(C(c2ccccc2)c2ccccc2)CC1`, for which the AC50 is 7.08 µM (active). Regarding `Cn1cccc1C(=O)N1CCC2(CC1)CN(C(c1ccccc1)c1ccccc1)C2`, the AC50 entry is “inactive”. Same read-out and setting: as for `COc1ccccc1CNc1ccnc(-c2ccc(N(C)C)cc2)n1`, the figure is 10 µM (active); as for `CC(C)(C)c1ccc(NS(=O)(=O)c2ccc(N)cc2)cc1`, 0.398 µM (active); as for `COc1ccc(S(N)(=O)=O)cc1C(=O)NCCCN1CCN(c2ccc(C)cc2)CC1`, “inactive”. In the case of `CCC(Sc1ncccc1C(=O)O)C(=O)N1CCOCC1` (stereo not given), the AC50 entry is “inactive”. Turning to `NCCNS(=O)(=O)c1cccc2cnccc12`, the AC50 entry was “inactive”. In the case of `CCCCOC(=O)Nc1ccc(C)c(Cl)c1`, the concentration at half-maximal activity (AC50) was 2 µM (active). As for `N#CC(=C(/N)Sc1ccccc1N)/C(C#N)=C(/N)Sc1ccccc1N`, the AC50 result was “inactive”. In the case of `COC(=O)c1ccc(CCc2cc(O)ccc2O)cc1`, the half-maximal activity concentration (AC50) was 3.16 µM (active). For `Cc1ccc(C(=O)N/N=C\c2ccc[nH]2)cc1[N+](=O)[O-]`, the AC50 result is “inactive”. For the compound `Cc1ccc(CN2CC34C=CC(O3)C(C(=O)NCc3ccc5c(c3)OCO5)C4C2=O)cc1` (stereo not given), the AC50 was 15.8 µM (active). Regarding `CS(=O)(=O)c1ccc(/C=N\NC(N)=S)cc1`, the activity, negative = inhibition is -0.291% [at 11.4 µM]. Regarding `Cc1cc(C2(c3cc(C)c(O)c(C(=O)O)c3)OS(=O)(=O)c3ccccc32)cc(C(=O)O)c1O`, the activity, negative = inhibition is 12.7% [at 11.4 µM]. Take `COCCNC(=O)c1cn(Cc2c(F)cccc2Cl)nn1`: the AC50 was 14.1 µM (active).

For the origin of these results see PubChem BioAssay AID1851 (National Center for Advancing Translational Sciences (NCATS), 2009).
